According to the antibiotic and cytotoxicity screens of Wong et al. (2023):
In all, about 39,000 compounds went through this assay and about 3,300 (8.5%) were called active. This is one part of a sample in which actives are shown more often than they occur.

tested on: HepG2; test: cytotoxicity call (relative viability < 0.9); details: 10 µM

| Structure (SMILES) | cytotoxicity call |
| --- | --- |
| Cc1noc(C)c1NC(=O)Nc1ccc2c(c1)C(=O)N([C@H](C)CO)C[C@H](C)[C@@H](CN(C)S(C)(=O)=O)O2 | inactive |
| COCC#Cc1ccc([C@@H]2[C@@H](CO)N3C(=O)CN(C(=O)C4CCOCC4)C[C@H]23)cc1 | inactive |
| CCCc1cc(C)[nH]c(=O)c1CNC(=O)c1cc(-c2ccc(N3CCN(C(C)C)CC3)nc2)cc2c1cnn2C(C)C | active |
| C[C@@H]1CN([C@@H](C)CO)C(=O)c2cc(NC(=O)CCC(F)(F)F)ccc2O[C@@H](C)CCCCO[C@H]1CN(C)C(=O)Nc1cccc2ccccc12 | inactive |
| COc1ccc(NC(=O)Nc2ccc3c(c2)C(=O)N([C@@H](C)CO)C[C@H](C)[C@H](CN(C)Cc2ccc(Oc4ccccc4)cc2)O3)cc1 | inactive |
| C[C@@H]1CN([C@H](C)CO)C(=O)c2cc(NC(=O)Nc3ccc(C(F)(F)F)cc3)ccc2O[C@@H](C)CCCCO[C@@H]1CN(C)C(=O)C1CCCCC1 | active |
| C[C@@H](N)C(=O)OC(C)(C)Cc1ccc(Cl)cc1 | inactive |
| C[C@@H]1CN([C@H](C)CO)C(=O)c2cccc(NS(C)(=O)=O)c2O[C@@H]1CN(C)C(=O)Nc1ccc(F)cc1 | inactive |
| CC(C)C(O)=C1C(=O)OC(c2ccoc2)C2(C)C(O)C(O)C34OC5(C)OC3(C12)C(O)C1(O)C(O)C2(C)CC1(O5)C4(C)C2CC(=O)O (stereo not given) | inactive |
| CCCNC(=O)N1C[C@]2(CCN(CC2)S(=O)(=O)c2cccc(c2)OC)c2c(n(c3cc(ccc23)OC)C)[C@H]1CO | inactive |
| CO[C@@H](CN(C)S(=O)(=O)c1cn(C)cn1)[C@@H](C)CN(C(=O)Nc1ccc(C(F)(F)F)cc1)[C@@H](C)CO | inactive |
| COCCOC(=O)N1C(=O)[C@@]2(c3cc(C#Cc4ccc(OC)cc4)ccc31)[C@H](c1ccc(OCCO)cc1)N1[C@H](c3ccccc3)[C@H](c3ccccc3)OC(=O)[C@H]1[C@@H]2C(N)=O | inactive |
| C[C@H](CO)N1C[C@H](C)[C@H](CN(C)C(=O)Cc2ccccc2)OCCCC[C@H](C)Oc2ccc(NC(=O)Nc3ccc(F)cc3)cc2C1=O | inactive |
| CC(C)(C)OC(=O)CC[C@]1(C(=O)NCc2ccccc2)N=C(c2ccc(OCCCO)cc2)O[C@H]1c1ccccc1 | active |
| CC1(C)NC(=O)N(c2ccc([N+](=O)[O-])c(C(F)(F)F)c2)C1=O | inactive |
| CS(=O)(=O)N1C[C@H]2CN(Cc3ccncc3)C(=O)[C@@H]2C1 | inactive |
| C[C@H]1CN([C@@H](C)CO)C(=O)c2cc(NC(=O)Nc3ccc4c(c3)OCO4)ccc2O[C@H]1CN(C)Cc1ccc(-c2ccccc2)cc1 | inactive |
| C[C@H](CO)N1C[C@H](C)[C@H](CN(C)Cc2ccc(Oc3ccccc3)cc2)Oc2ccc(NS(=O)(=O)c3ccc(F)cc3)cc2CC1=O | active |
| N#Cc1c(-c2ccccc2)no[n+]1[O-] | inactive |
| C[C@H]1CN([C@@H](C)CO)C(=O)CCCn2nncc2CO[C@H]1CN(C)S(=O)(=O)c1ccc(Oc2ccccc2)nc1 | inactive |
| C[C@@H]1CCCCO[C@@H](CN(C)S(=O)(=O)c2cccs2)[C@H](C)CN([C@@H](C)CO)C(=O)c2cc(NC(=O)c3ccccc3)ccc2O1 | inactive |
| C[C@@H]1CN([C@@H](C)CO)C(=O)c2cccc(NS(=O)(=O)c3cn(C)cn3)c2O[C@H]1CN(C)Cc1ccncc1 | inactive |

| Structure (SMILES) | cytotoxicity call |
| --- | --- |
| C[C@@H]1CN([C@@H](C)CO)C(=O)Cc2cc(NC(=O)Nc3ccc(F)cc3)ccc2O[C@H]1CN(C)C(=O)Nc1ccc(C(F)(F)F)cc1 | inactive |
| CCCN(C)C[C@@H]1Oc2cc(C#Cc3ccccc3OC)ccc2S(=O)(=O)N([C@@H](C)CO)C[C@@H]1C | inactive |
| Cc1noc(C)c1NC(=O)N(C)C[C@H]1OCCCC[C@H](C)Oc2ccc(NC(=O)CCC(F)(F)F)cc2C(=O)N([C@H](C)CO)C[C@@H]1C | inactive |
| CC(C)C(=O)Nc1cccc(Cl)c1 | inactive |
| CC(C)NC(=O)N1C[C@H]2[C@H](C(=O)N(C)Cc3ccccn3)CCS(=O)(=O)[C@H]2C1 | inactive |
| O=C(N[C@@H]1CC[C@H](CCNS(=O)(=O)c2ccc(F)cc2)O[C@@H]1CO)C1CC1 | inactive |
| Cc1ccc(S(=O)(=O)N(C)C[C@@H]2OCCCC[C@H](C)Oc3ccc(NC(=O)Nc4ccc(F)cc4)cc3C(=O)N([C@@H](C)CO)C[C@@H]2C)cc1 | inactive |
| C[C@@H]1CN([C@@H](C)CO)C(=O)c2cc(NC(=O)Nc3ccc4c(c3)OCO4)ccc2O[C@H]1CN(C)C(=O)Nc1ccc(C(F)(F)F)cc1 | inactive |
| C[C@@H]1CN([C@H](C)CO)C(=O)c2cc(NS(=O)(=O)c3ccc(Cl)cc3)ccc2O[C@@H](C)CCCCO[C@@H]1CN(C)C(=O)Cc1ccccc1 | active |
| C[C@H]1CN([C@@H](C)CO)C(=O)c2cccc(NS(=O)(=O)c3ccc(Cl)cc3)c2O[C@@H]1CN(C)Cc1ccc(C(F)(F)F)cc1 | inactive |
| C[C@H]1CCCCO[C@@H](CN(C)CC2CCCCC2)[C@@H](C)CN([C@@H](C)CO)C(=O)c2cc(NC(=O)Nc3ccc(F)cc3)ccc2O1 | active |
| C[C@@H]1CN([C@@H](C)CO)C(=O)Cc2cc(NC(=O)Nc3ccc(C(F)(F)F)cc3)ccc2O[C@H]1CN(C)C(=O)Nc1ccc(C(F)(F)F)cc1 | active |
| COc1ccc(CN(C)C[C@H]2OCCCC[C@@H](C)Oc3ccc(NC(=O)NC4CCCCC4)cc3C(=O)N([C@H](C)CO)C[C@@H]2C)cc1 | inactive |
| C[C@@H]1CN([C@@H](C)CO)C(=O)c2cc(NC(=O)Cc3cn(C)c4ccccc34)ccc2O[C@H]1CN(C)CC1CCCCC1 | inactive |
| C[C@@H]1CN([C@H](C)CO)C(=O)Cc2cc(NC(=O)C3CCCCC3)ccc2O[C@H]1CN(C)S(=O)(=O)c1cn(C)cn1 | inactive |
| C[C@@H]1CN([C@@H](C)CO)C(=O)Cc2cc(NC(=O)Nc3cccc4ccccc34)ccc2O[C@@H]1CN(C)C(=O)Nc1ccc(C(F)(F)F)cc1 | inactive |
| COc1cccc(C(=O)Nc2ccc3c(c2)C(=O)N(C)[C@@H]2CC[C@H](CC(=O)NCCCN4CCOCC4)O[C@@H]2CO3)c1 | inactive |
| Cc1ccc(S(=O)(=O)Nc2ccc3c(c2)C(=O)N([C@H](C)CO)C[C@H](C)[C@@H](CN(C)C(=O)Nc2ccc4c(c2)OCO4)OCCCC[C@H](C)O3)cc1 | inactive |
| C[C@H]1CN([C@@H](C)CO)S(=O)(=O)c2ccc(C#Cc3ccccc3F)cc2O[C@H]1CN(C)C(=O)Cc1ccncc1 | inactive |
| C[C@@H]1CN([C@H](C)CO)S(=O)(=O)c2ccc(C#CC(C)(C)O)cc2O[C@@H]1CN(C)Cc1ccc(F)cc1 | inactive |
| C[C@@H]1CN([C@H](C)CO)C(=O)c2cccc(NC(=O)Nc3ccccc3)c2O[C@@H]1CN(C)Cc1ccc(Cl)c(Cl)c1 | inactive |
